Bioassay records from PubChem BioAssay.
IL1B secr inh – inflammasome signaling inhibition, IL-1 beta readout; THP-1 LPS/ATP IL-1B secretion, AlphaLISA, 16 h; active compounds read low; activity change, % at 57.5 µM; 360,000 compounds, 4.7% hits; in the data active means activity change below about -50%; inconclusive means mostly about -30% to -49%
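THP-1 cells pretreated 1 hr with compounds (up to 57.5 uM final), then stimulated with LPS (250 ng/mL final) plus ATP (1.25 mM final); secreted IL-1B measured by AlphaLISA after 16 hr, decreased signal indicating inhibition.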
HT1080 IDH1KD tx – kills HT-1080 cells with IDH1 knockdown. 360,000 compounds, 2% hits. Potency, µM (doses to about 46.1 µM), usual class: cytotoxic. AID 686971. HT-1080 IDH1 knockdown viability, ATP luminescence, 48 h
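IDH1KD HT-1080 cells, 750/well, RPMI + 5% FBS; compound pinned after 2 h settling; 48 h, 37 °C; CellTiter-Glo luminescence; % activity normalised to DMSO and no-cell wells; curves fitted, classed by r2 and efficacy.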
TDP1 cell CPT – DT40-hTDP1 cell growth loss with CPT. chicken DT40 Tdp1-/-;hTDP1 cells + 20 nM CPT, ATP luminescence, 48 h. Potency, µM (top dose mostly 46.2 µM), usual class: inhibitors. 420,000 compounds, 12% hits; further: nearly all actives have a fitted effect of over 55% in size
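Cell growth measured by CellTiter-Glo luminescence after a minimum 48 h, 37 C compound exposure with 20 nM CPT in Tdp1-knockout DT40 cells stably expressing hTDP1, seeded 400/well; qHTS titration format.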
ELG1 DNA repair – ELG1-dependent DNA repair inhibition | HEK293T ELG1-luciferase reporter, luminescence, 16 h; DNA damage induced by 5-fluorouridine | Potency, µM (top dose mostly 46.1 µM), most hits filed as inhibitors | 330,000 compounds, 2.3% hits | AID 504467; further: nearly all actives have a fitted effect of over 55% in size
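Overnight (16 hr) co-exposure of 2,000 cells/well to 5-fluorouridine and compound at 37 °C preceded detection. Luciferase was quantified via ONE-Glo luminescence; loss of signal denotes inhibition.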
HT1080NT lethal – kills 2HG-producing HT-1080-NT fibrosarcoma cells | AID 686970 | HT-1080-NT fibrosarcoma viability, CellTiter-Glo ATP luminescence, 48 h | Potency, µM (highest dose often 46.1 µM), usual class: cytotoxic | 360,000 compounds, 1.6% hits;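 further: NT is the 2HG producing partner of a matched IDH1 knockdown line; nearly all actives have a fitted effect of over 55% in size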
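Viability by CellTiter-Glo luminescence after 48 h compound exposure at 37C of HT-1080-NT cells (750/well, RPMI, 5% FBS). % activity scaled between DMSO wells and medium-only wells, then curve-fitted and categorized by curve class.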
DT40 TDP1 no CPT – qHTS for Inhibitors of human tyrosyl-DNA phosphodiesterase 1 (TDP1): qHTS in cells in absence of CPT. DT40 Tdp1-/- hTDP1 cells, no CPT, ATP luminescence, 48 h. Potency, µM (titrated, usually from 46.2 µM), hits mostly inhibitors. 420,000 compounds, 15% hits; further: nearly all actives have a fitted effect of over 55% in size
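Readout: luminescence from CellTiter-Glo after 30 min in the dark at RT. Cells: DT40 Tdp1-/- with stable hTDP1, 400/well. Exposure: compounds alone, ≥48 hr, 37 °C.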
Numbers stand for hits; - = inactive; ? = inconclusive; . = no result shown. Sampled rows, rich in hits. Any-hit rate of the full collection: about 19%. Unless noted, the call rests on the fitted dose curve; in most records, active means well fitted curve in the direction sought with a large enough effect; inconclusive means small, poorly fitted or top-dose-only effect, or another doubt; inactive means no such curve, though single readings can be large; an effect the other way counts as inactive or inconclusive.

SMILES | IL1B secr inh | HT1080 IDH1KD tx | TDP1 cell CPT | ELG1 DNA repair | HT1080NT lethal | DT40 TDP1 no CPT
CCc1nnc(NC(=O)CSc2nc3[nH]c(=O)cc(O)c3s2)s1 | - | - | 6.51µM | ? | - | 6.51µM
Cc1ccc(OCc2nnc(SCC(=O)c3ccccc3)n2-c2ccccc2)cc1 | -55.7 | ? | ? | 23.1µM | ? | ?
COc1ccc(-n2nnnc2C(CCc2ccccc2)N2CCN(C/C=C/c3ccccc3)CC2)cc1 (centres undefined) | . | ? | ? | . | ? | 16µM
CCOc1ccc(-n2c(C)c(C(=O)OC)c3cc(O)ccc32)cc1 | - | - | - | ? | - | ?
Cc1ccc(N(Cc2cccs2)C(=O)c2ccc(OC(C)C)cc2)cc1 | . | . | 20.6µM | . | . | ?
Cc1ccc(N2CC(C(=O)N3CCC4(CC3)CC(=O)c3ccccc3O4)CC2=O)cc1 (centres undefined) | - | - | ? | ? | - | 23µM
COc1ccc(Nc2ncnc3sc4c(c23)CCCC4)cc1 | . | . | 3.3µM | . | . | 0.029µM
CCCCNC(=O)C1(C)CCCCN1C(=O)c1ccc(OC)c(C(F)(F)F)c1 (centres undefined) | - | - | ? | . | - | ?
COc1ccc(C(=O)OCC(=O)c2ccc(F)cc2)cc1OC | - | - | - | - | - | -
Cn1ncc(Cl)c1C(=O)NC(=S)Nc1sc2c(c1C#N)CCCCC2 | - | - | 21µM | ? | - | ?
Cc1ccccc1CSc1nc2c([nH]c3ccccc32)c(=O)n1-c1ccccc1 | . | . | - | . | . | -
CC(=O)NCCn1c(SCc2ccc(C)cc2C)nc2ccccc2c1=O | - | - | 10.3µM | ? | - | 8.2µM
S=C(NCc1ccco1)Nc1ccc(Cl)cn1 | - | - | - | - | - | ?
O=C(COc1cccc(F)c1)Nc1nc(-c2cccnc2)cs1 | - | - | ? | ? | - | ?
COCC(=O)N(Cc1ccccc1)c1ccccn1 | - | - | - | - | - | -
O=C(NC1CCCc2c1cnn2-c1ccccc1F)c1ccncc1 (centres undefined) | - | - | 10µM | . | - | 5.8µM
CCCC(=O)Nc1cc(C)cn(Cc2c(F)cccc2Cl)c1=O | - | - | - | - | - | -
Cc1ccc2c(c1Br)C(O)(CC(=O)c1ccc(F)cc1)C(=O)N2 (centres undefined) | . | . | - | . | . | ?
c1ccc(Nc2scc(-c3ccccc3)[n+]2Cc2ccco2)cc1 | - | - | 16.4µM | ? | ? | 23.1µM
O=C(NCc1ccncc1)C1Cc2c(-c3ccccc3Oc3ccccc3)ccnc2O1 (centres undefined) | -59 | - | 13µM | . | ? | 16µM
O=C(OCN1C(=O)c2ccccc2C1=O)c1cccc(OC(F)F)c1 | - | - | - | - | - | -
O=C(c1cccc(S(=O)(=O)N2CCOCC2)c1)N1CCN(C/C=C/c2ccccc2)CC1 | - | - | ? | - | - | ?
Cc1ccc(C)c(N2CCN(C(=O)CCC(=O)N3CCOc4ccc(Cl)cc43)CC2)c1 | - | ? | 15µM | - | ? | 26µM
CN1CCN(c2nc3ccccn3c(=O)c2C=C(C#N)C#N)CC1 | - | - | - | - | - | -
O=C(NCc1ccccc1Cl)C1CCCN(c2nc3ccsc3c(=O)s2)C1 (centres undefined) | . | . | . | - | . | .
CCCCOc1ccc(C(=O)N(CC)CC(=O)NCc2cccs2)cc1 | - | - | ? | - | - | ?
CN(/N=C/c1cc(Cl)ccc1O)C1=NS(=O)(=O)c2ccccc21 | - | - | 16µM | - | - | 18µM
O=[N+]([O-])c1cc(C(F)(F)F)cc([N+](=O)[O-])c1NCCNC(=S)Nc1cccc(F)c1 | -53 | - | ? | - | - | 26µM
O=C(COc1cc2oc(=O)c3c(c2cc1Cl)CCCC3)N1C[C@H]2C[C@@H](C1)c1cccc(=O)n1C2 | - | - | - | - | - | -
